Data as given in PubChem BioAssay (Tox21).
Records with an inconclusive call do not appear. Entries that show only a call come without a potency. Calls of active or inactive are those of the source. Unless noted, calls follow the shape of the dose curve; as a rule, active = well fitted curve in the direction sought with a large enough effect in the repeat runs; inconclusive = weak or mixed curves; inactive = no such curve, though single readings can be large; an effect the other way counts as inactive or inconclusive.

Tests used:
[1] = qHTS assay to test for compound auto fluorescence at 535 nm (green) in HEK293 cells (AID 720680)
[2] = qHTS assay to test for compound auto fluorescence at 460 nm (blue) in HEK293 cell free culture (AID 720681)
In short: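 Compounds were added to cell-free DMEM with 10% FBS and fluorescence read directly. The blue channel used 405 nm excitation and 460 nm emission, with triamterene as the reference fluorophore.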

[3] = qHTS assay to test for compound auto fluorescence at 535 nm (green) in HEK293 cell free culture (AID 720682)
In short: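 Compounds were pin-transferred into cell-free DMEM with 10% FBS, and green fluorescence was read at excitation 485 nm and emission 535 nm. Intensities were expressed as fluorescein-equivalent values.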

[4] = qHTS assay to test for compound auto fluorescence at 590 nm (red) in HEK293 cell free culture (AID 720683)
In short: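 Cell-free wells of DMEM with 10% FBS received compound, and intrinsic fluorescence was read at excitation/emission 540/590 nm. Values expressed as equivalence to Rose Bengal sodium.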

[5] = qHTS assay to test for compound auto fluorescence at 590 nm (red) in HepG2 cell free culture (AID 720684)
In short: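 Compounds are added to culture medium (MEM, 10% FBS) lacking cells, then fluorescence is read at excitation 540 nm, emission 590 nm, with Rose Bengal sodium as the equivalency standard.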

[6] = qHTS assay to test for compound auto fluorescence at 460 nm (blue) in HepG2 cell free culture (AID 720685)
In short: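 Compound (23 nL) or DMSO pinned into cell-free MEM with 10% FBS; blue fluorescence read at 405/460 nm excitation/emission, expressed as auto-fluorescence equivalency to triamterene.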

[7] = qHTS assay to test for compound auto fluorescence at 535 nm (green) in HepG2 cell free culture (AID 720686)
[8] = qHTS assay to test for compound auto fluorescence at 460 nm (blue) in HepG2 cells (AID 720687)
In short: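 HepG2 cells in MEM with 10% FBS, attached overnight at 37 C, were exposed to compound or DMSO for 1 hr at 37 C, 5% CO2. Blue fluorescence was read at 405/460 nm, with triamterene as reference fluorophore.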

[9] = target: Glucocorticoid receptor (Homo sapiens) (UniProt P04150); assay: qHTS assay to identify small molecule agonists of the glucocorticoid receptor (GR) signaling pathway (AID 720691; active = well fitted activation curve with a large enough effect in the signal ratio in the repeat runs, not every such curve was filed as active; the % refers to the signal ratio; also: potency is read from the fitted curve at half-maximal effect)
Sequence of Glucocorticoid receptor (Homo sapiens) (P04150 whole entry, looked up): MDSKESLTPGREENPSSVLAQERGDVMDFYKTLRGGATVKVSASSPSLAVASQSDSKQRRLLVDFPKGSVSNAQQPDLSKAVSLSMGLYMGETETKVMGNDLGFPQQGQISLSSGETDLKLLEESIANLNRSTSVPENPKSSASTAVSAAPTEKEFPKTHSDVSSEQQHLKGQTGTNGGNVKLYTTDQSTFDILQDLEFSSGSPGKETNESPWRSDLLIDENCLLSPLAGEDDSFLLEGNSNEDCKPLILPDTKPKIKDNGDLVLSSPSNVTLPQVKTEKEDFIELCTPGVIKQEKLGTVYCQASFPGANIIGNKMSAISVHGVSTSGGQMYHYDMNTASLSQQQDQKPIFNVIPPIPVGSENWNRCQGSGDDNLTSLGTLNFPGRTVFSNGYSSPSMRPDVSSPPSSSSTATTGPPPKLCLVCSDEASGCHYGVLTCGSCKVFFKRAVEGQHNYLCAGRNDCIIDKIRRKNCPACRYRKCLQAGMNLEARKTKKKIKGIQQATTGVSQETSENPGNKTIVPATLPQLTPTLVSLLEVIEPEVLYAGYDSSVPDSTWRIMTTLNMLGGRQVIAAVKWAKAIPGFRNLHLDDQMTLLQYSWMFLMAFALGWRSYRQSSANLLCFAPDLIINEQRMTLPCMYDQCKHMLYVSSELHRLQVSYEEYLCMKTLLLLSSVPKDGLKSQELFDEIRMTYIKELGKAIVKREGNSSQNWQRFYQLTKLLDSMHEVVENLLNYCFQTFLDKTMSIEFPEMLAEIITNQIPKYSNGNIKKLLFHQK
In short: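 GR-bla HeLa cells carrying a GRE-driven beta-lactamase reporter, exposed to compounds for 18 h at 37 C. Reporter activation read as fluorescence after 2 h with LiveBLAzer B/G FRET substrate at room temperature.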

[10] = target: Glucocorticoid receptor (Homo sapiens) (UniProt P04150); assay: qHTS assay to identify small molecule antagonists of the glucocorticoid receptor (GR) signaling pathway (AID 720692; active = well fitted inhibition curve with a large enough effect in the signal ratio in the repeat runs, not every such curve was filed as active; the % refers to the signal ratio)
In short: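 GR-bla HeLa cells carrying a GRE-driven beta-lactamase reporter received compound after 4 h plating, then dexamethasone (5 nM final). After 18 h at 37C, the FRET substrate was loaded for 2 h at room temperature and fluorescence read.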

[11] = qHTS assay to identify small molecule antagonists of the glucocorticoid receptor (GR) signaling pathway - cell viability counter screen (AID 720693); also: nearly all actives have a fitted effect of over 55% in size
[12] = qHTS assay for identifying genotoxic compounds that show differential cytotoxicity against isogenic chicken DT40 cell lines with known DNA damage response pathways - wild type cell line (AID 743012); also: nearly all actives have a fitted effect of over 60% in size; also: potency is read from the fitted curve at half-maximal effect
In short: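 Wild-type DT40 cells (300/well) exposed to compounds for 40 hours at 37 C/5% CO2. Viability read by CellTiter-Glo luminescence after 30 min at room temperature.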

[13] = qHTS assay for identifying genotoxic compounds that show differential cytotoxicity against isogenic chicken DT40 cell lines with known DNA damage response pathways - Rev3 mutant cell line (AID 743014); also: nearly all actives have a fitted effect of over 55% in size; also: potency is read from the fitted curve at half-maximal effect
[14] = qHTS assay for identifying genotoxic compounds that show differential cytotoxicity against isogenic chicken DT40 cell lines with known DNA damage response pathways - Rad54/Ku70 mutant cell line (AID 743015); also: nearly all actives have a fitted effect of over 60% in size; also: potency is read from the fitted curve at half-maximal effect
[15] = qHTS assay to identify small molecule antagonists of the androgen receptor (AR) signaling pathway - cell viability counter screen (AID 743033; also: nearly all actives have a fitted effect of over 45% in size)
[16] = qHTS assay to identify small molecule antagonists of the androgen receptor (AR) signaling pathway using the MDA cell line - cell viability counter screen (AID 743041; also: nearly all actives have a fitted effect of over 45% in size)
In short: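 Same-well cytotoxicity was assessed by CellTiter-Fluor in MDA-kb2 AR-luc cells after 16 h of compound treatment under R1881 agonism.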

[17] = target: Androgen receptor (Homo sapiens) (UniProt P10275); assay: qHTS assay to identify small molecule agonists of the androgen receptor (AR) signaling pathway (AID 743036; active = well fitted activation curve with a large enough effect in the signal ratio in the repeat runs, with a control signal flat, not every such curve was filed as active; the % refers to the signal ratio)
Sequence of Androgen receptor (Homo sapiens) (P10275 whole entry, looked up): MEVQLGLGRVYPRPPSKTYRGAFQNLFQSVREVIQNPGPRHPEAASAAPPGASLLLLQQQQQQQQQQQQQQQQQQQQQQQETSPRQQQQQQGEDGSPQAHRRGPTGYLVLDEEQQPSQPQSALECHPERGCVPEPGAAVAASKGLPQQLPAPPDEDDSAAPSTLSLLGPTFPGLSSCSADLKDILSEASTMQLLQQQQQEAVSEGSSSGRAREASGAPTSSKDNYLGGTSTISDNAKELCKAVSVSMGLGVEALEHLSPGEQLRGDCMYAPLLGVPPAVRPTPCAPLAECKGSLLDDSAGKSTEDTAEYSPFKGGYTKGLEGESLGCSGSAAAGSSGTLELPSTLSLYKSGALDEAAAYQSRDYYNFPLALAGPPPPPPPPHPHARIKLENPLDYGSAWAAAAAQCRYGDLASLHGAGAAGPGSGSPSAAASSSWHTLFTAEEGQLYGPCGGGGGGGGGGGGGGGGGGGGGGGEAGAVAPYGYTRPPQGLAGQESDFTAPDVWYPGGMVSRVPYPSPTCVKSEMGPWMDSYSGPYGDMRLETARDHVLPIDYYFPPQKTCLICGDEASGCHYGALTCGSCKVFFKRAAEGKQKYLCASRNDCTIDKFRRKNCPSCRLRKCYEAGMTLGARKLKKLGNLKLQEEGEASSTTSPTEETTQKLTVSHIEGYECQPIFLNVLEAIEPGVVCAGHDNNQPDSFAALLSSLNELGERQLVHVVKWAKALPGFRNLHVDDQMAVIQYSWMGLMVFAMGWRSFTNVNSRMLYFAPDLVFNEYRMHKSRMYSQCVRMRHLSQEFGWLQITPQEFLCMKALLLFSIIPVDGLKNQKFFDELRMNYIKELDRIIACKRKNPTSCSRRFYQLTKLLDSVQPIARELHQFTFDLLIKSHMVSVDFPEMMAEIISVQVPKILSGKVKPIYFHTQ
In short: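 Activation was read as beta-lactamase FRET signal from LiveBLAzer B/G substrate, added for 2 h at room temperature. Before that, GeneBLAzer AR-UAS-bla GripTite (HEK293) cells had 16 h compound exposure at 37C.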

[18] = target: Androgen receptor (Homo sapiens) (UniProt P10275); assay: qHTS assay to identify small molecule agonists of the androgen receptor (AR) signaling pathway using the MDA cell line (AID 743040; also: nearly all actives have a fitted effect of over 20% in size); settings: MDA-kb2 AR-luc cells, MMTV luciferase, 16 h; activity change: at 70.3 µM (top of the series), stronger effect = higher value
In short: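 Human breast carcinoma MDA-kb2 reporter cells (MMTV-luc, AR/GR elements) were treated for 16 h at 37C in 0% CO2 following a 5 h settling period. Signal was quantified by ONE-Glo luminescence.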

[19] = target: Androgen receptor (Homo sapiens) (UniProt P10275); assay: qHTS assay to identify small molecule antagonists of the androgen receptor (AR) signaling pathway using the MDA cell line (AID 743042; also: nearly all actives have a fitted effect of over 55% in size)
In short: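 MDA-kb2 breast carcinoma cells carrying MMTV-luciferase (AR/GR responsive) were co-treated with compounds and the agonist R1881 for 16 h at 37C. Inhibition read as ONE-Glo luminescence; CellTiter-Fluor fluorescence measured in parallel for cytotoxicity.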

[20] = target: Androgen receptor (Homo sapiens) (UniProt P10275); assay: qHTS assay to identify small molecule antagonists of the androgen receptor (AR) signaling pathway (AID 743035; active = well fitted inhibition curve with a large enough effect in the signal ratio in the repeat runs, not every such curve was filed as active; the % refers to the signal ratio)
In short: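 HEK293 cells stably carrying UAS-beta-lactamase reporter, 2,000/well, given compounds plus R1881 agonist and incubated 16 h at 37C. LiveBLAzer B/G FRET substrate then added for 2 h at room temperature before fluorescence reading.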

Row | SMILES | outcome [1] | outcome [2] | outcome [3] | outcome [4] | outcome [5] | outcome [6] | outcome [7] | outcome [8] | Potency [9] | Potency [10] | Potency [11] | Potency [12] | Potency [13] | Potency [14] | Potency [15] | Potency [16] | Potency [17] | Potency [18] | Potency [19] | Potency [20]
1 | CCCBr | inactive | inactive | inactive | inactive | inactive | inactive | inactive | inactive | inactive | inactive | inactive | inactive | inactive | inactive | inactive | inactive |  |  |  | 
2 | CCCCCl | inactive | inactive | inactive | inactive | inactive | inactive | inactive | inactive | inactive | inactive | inactive | inactive | inactive | inactive | inactive | inactive |  |  |  | 
3 | Oc1cccc(Cl)c1 | inactive | inactive | inactive | inactive | inactive | inactive | inactive | inactive | inactive | inactive | inactive | inactive | inactive | inactive | inactive | inactive |  |  |  | 
4 | O=C(Cc1ccccc1)OCCc1ccccc1 | inactive | inactive | inactive | inactive | inactive | inactive | inactive | inactive | inactive | inactive | inactive | 68.6 µM (active) |  | 61.1 µM (active) | inactive | inactive |  |  |  | 
5 | O=C(Cl)OCCOCCOC(=O)Cl | inactive | inactive | inactive | inactive | inactive | inactive | inactive | inactive | inactive | inactive | inactive | inactive | inactive | inactive | inactive | inactive | inactive | inactive | inactive | 
6 | OCC1CO1 (stereo unspecified) | inactive | inactive | inactive | inactive | inactive | inactive | inactive | inactive | inactive | inactive | inactive | inactive | inactive |  | inactive | inactive |  |  |  | 
7 | CCc1cnc(C2=NC(C)(C(C)C)C(=O)N2)c(C(=O)O)c1 (stereo unspecified) | inactive | inactive | inactive | inactive | inactive | inactive | inactive | inactive | inactive | inactive | inactive | inactive | inactive | inactive | inactive | inactive |  |  |  | 
8 | ClCc1ccccc1Cl | inactive | inactive | inactive | inactive | inactive | inactive | inactive | inactive | inactive | inactive | inactive | inactive | inactive |  | inactive | inactive |  | inactive | inactive | inactive
9 | CCOC(=O)c1cn2nc(OP(=S)(OCC)OCC)cc2nc1C | inactive | inactive | inactive | inactive | inactive | inactive | inactive | inactive | inactive | inactive | inactive | 27.3 µM (active) | 48.6 µM (active) |  |  | inactive |  |  |  | 
10 | CC(C)CCCCCCCOC(=O)c1ccccc1C(=O)OCCCCCCCC(C)C | inactive | inactive | inactive | inactive | inactive | inactive | inactive | inactive | inactive | inactive | inactive | inactive |  | inactive | inactive | inactive |  |  |  | 
11 | C=C(Cl)Cl | inactive | inactive | inactive | inactive | inactive | inactive | inactive | inactive | inactive | inactive |  | inactive | inactive | inactive | inactive | inactive | inactive | inactive | inactive | inactive
12 | Clc1ccccc1 | inactive | inactive | inactive | inactive | inactive | inactive | inactive | inactive | inactive | inactive | inactive | inactive | inactive | inactive | inactive | inactive |  |  |  | 
13 | CCCCC(CC)COC(=O)c1c(Br)c(Br)c(Br)c(Br)c1C(=O)OCC(CC)CCCC (stereo unspecified) | inactive | inactive | inactive | inactive | inactive | inactive | inactive | inactive | 33.8 µM (active) | inactive | inactive | inactive | inactive | inactive | inactive | inactive |  |  |  | 
14 | CN1CC[C@]23c4c5ccc(O)c4O[C@H]2[C@@H](O)CC[C@H]3[C@H]1C5 | inactive | inactive | inactive | inactive | inactive | inactive | inactive | inactive | inactive | inactive | inactive | inactive |  |  | inactive | inactive |  |  |  | 
15 | CC(O)CN1CCN(CC(=O)[O-])CCN(CC(=O)[O-])CCN(CC(=O)[O-])CC1.[Gd+3] (stereo unspecified) | inactive | inactive | inactive | inactive | inactive | inactive | inactive | inactive | inactive | inactive | inactive | inactive | inactive | inactive | inactive | inactive |  |  |  | 
16 | Cc1nnc(-c2ccccc2)c(=O)n1N | inactive | inactive | inactive | inactive | inactive | inactive | inactive | inactive | inactive | inactive | inactive | inactive | inactive |  | inactive | inactive |  |  |  | 
